Assay outcomes (PubChem)
Epigenetic reg: derepresses silenced GFP reporter in murine cells; murine LDR cells, GFP reporter derepression, 30 h; Potency, µM (titrated, usually from 53.9 µM), inactives show at the top dose GFP activation, actives largely listed as activators; 280,000 compounds, 0.2% hits; note: % of control where 0% means no effect; nearly all actives have a fitted effect of over 60% in size
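Murine LDR cells carrying a silenced, genomically integrated CMV-driven GFP reporter were exposed to compound for 30 hours at 37 C. After PBS washes, GFP-positive cells (20–120 um objects) were counted by laser-scanning microplate cytometry.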
ClpP mod: qHTS Assay for Activators of ClpP; purified B. subtilis ClpP, FRET peptide cleavage, 20 min; Potency, µM (series often up to 57.5 µM), without a hit: at the top dose activity change, negative = active; 340,000 compounds, 1.9% hits; active = well fitted falling curve with a large enough effect; inconclusive = small, poorly fitted or top-dose-only effect; inactive = no such curve, though single readings can be large or run the other way; note: the source files actives as falling curves though it sought activators and does not explain the sign; nearly all actives have a fitted effect of over 65% in size
Target sequence (P80244 whole entry, looked up): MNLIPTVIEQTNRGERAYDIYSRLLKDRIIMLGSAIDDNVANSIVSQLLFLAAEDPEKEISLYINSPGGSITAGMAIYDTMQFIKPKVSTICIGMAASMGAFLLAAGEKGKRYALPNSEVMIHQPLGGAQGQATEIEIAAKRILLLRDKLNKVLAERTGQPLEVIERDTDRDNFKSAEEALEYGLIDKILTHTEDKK
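Buffer: 100 mM Tris/HCl pH8, 100 mM KCl, 0.05% low protease BSA, 2.5% glycerol, 0.01% Tween-20. ClpP 10 microg/mL final; 20 min RT; delta FRET normalized to ADEP and DMSO controls.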
RORg inh: inhibitors of mouse ROR gamma transcriptional activity; P51450; Drosophila S2 Gal4-RORgamma UAS-luciferase reporter, 20 h; Potency, µM (highest dose often 53.6 µM), without a hit: at the top dose activity change, negative = inhibition, actives largely listed as inhibitors; 310,000 compounds, 5.4% hits; AID 2551; note: % is set by controls: 0 for no effect and ±100 for the full control effect; nearly all actives have a fitted effect of over 60% in size
Target sequence (P51450 whole entry, looked up, the tested form may be a part): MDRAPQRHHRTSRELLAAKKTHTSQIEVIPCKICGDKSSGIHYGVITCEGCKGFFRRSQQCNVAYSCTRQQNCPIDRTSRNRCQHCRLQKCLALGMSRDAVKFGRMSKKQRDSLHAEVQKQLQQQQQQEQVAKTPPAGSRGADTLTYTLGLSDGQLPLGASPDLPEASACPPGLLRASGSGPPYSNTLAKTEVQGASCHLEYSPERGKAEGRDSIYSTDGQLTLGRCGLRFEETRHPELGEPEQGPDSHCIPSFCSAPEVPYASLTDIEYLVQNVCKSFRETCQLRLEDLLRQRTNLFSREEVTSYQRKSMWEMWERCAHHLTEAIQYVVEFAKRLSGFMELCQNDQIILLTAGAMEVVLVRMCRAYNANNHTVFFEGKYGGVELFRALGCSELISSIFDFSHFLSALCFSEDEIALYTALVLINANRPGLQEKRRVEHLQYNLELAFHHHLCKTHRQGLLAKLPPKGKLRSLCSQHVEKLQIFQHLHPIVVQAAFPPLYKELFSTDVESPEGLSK
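Luciferase reporter read in Schneider cells carrying Gal4-RORγ (mouse) and UAS-Photinus luciferase; cells given compound 1 h before 700 uM copper sulfate induction, then incubated 20 h at ambient temperature.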
Sfp inh: Sfp phosphopantetheinyl transferase inhibition | Q9F4F7 | Biochemical Sfp PPTase activity, qHTS | Potency, µM, inactives show largest response in the series, negative = inhibition, most hits filed as inhibitors | 310,000 compounds, 3.5% hits | AID 1490;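 note: the enzyme is Sfp with the accession as filed and its product quenches rhodamine fluorescence; 0% = enzyme reaction without inhibitor and -100% = no enzyme wells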
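Sfp 15 nM + cpd, 15 min RT; start w/ rhodamine-CoA 5 uM, BHQ-2-YbbR 12.5 uM (final); 50 mM Hepes pH 7.6, 10 mM MgCl2, 0.01% NP-40, 0.01% BSA; read 525/598 nm at 0 and 30 min.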
Gal4-VP16 FLuc: inhibits Gal4-VP16 luciferase reporter, ROR gamma counter-screen. Drosophila S2 Gal4-VP16 UAS-luciferase, luminescence, 20 h. Potency, µM (titrated, usually from 53.6 µM), inactives show top-dose activity, negative = inhibition, most hits filed as inhibitors. 310,000 compounds, 3.5% hits;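 note: Gal4-VP16 expression switched on by copper sulfate through the metallothionein promoter; % is set by controls: 0 for no effect and ±100 for the full control effect; nearly all actives have a fitted effect of over 50% in size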
PINK1 expr mod: changes PINK1 expression; PINK1 immunofluorescence, high-content cytometry, 24 h; Potency, µM (doses to about 76.6 µM), without a hit: at the top dose activation (PINK1 increase), actives largely listed as activators; 410,000 compounds, 0.2% hits; AID 624263; active = well fitted activation curve with a large enough effect; inconclusive = small, poorly fitted or top-dose-only effect; cell line not stated here; note: % of control where 0% means no effect; nearly all actives have a fitted effect of over 65% in size
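PINK1 protein level read as immunofluorescence by microplate cytometer in a fixed, stained stable cell line after 24 h exposure to five compound concentrations, with CCCP as control.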
An asterisk follows results filed as active; ? = inconclusive; . = not tested or not shown; [ ] = dose if it differs, or a comment. Sampled rows, rich in hits. Any-hit rate of the full collection: about 8.1%. Unless noted, calls come from the whole dose curve; as a rule, active = well fitted curve in the direction sought with a large enough effect; inconclusive = small, poorly fitted or top-dose-only effect, or another doubt; inactive = no such curve, though single readings can be large; an effect the other way counts as inactive or inconclusive. Potency is the fitted concentration of half-maximal effect.

SMILES	Epigenetic reg	ClpP mod	RORg inh	Sfp inh	Gal4-VP16 FLuc	PINK1 expr mod
O=C(Nc1cccc2ccccc12)c1cnn2c1NC(=C1CC1)C=C2C(F)F	.	-1.4%	.	.	.	-0.6%
CCCN(Cc1cccs1)C(=O)Nc1cc(Cl)c(OC)cc1OC	-4.2%	-0.8%	.	.	.	-0.3%
O=C(Nc1ccc(S(=O)(=O)N2CCOCC2)cc1)c1ccc(CN2CCc3ccccc3C2)cc1	-0.3%	-17.5%	8.91µM*	22.5%	2.24µM*	1.9%
CN(C)c1ccc(N/C=C/C(=O)c2ccc(F)cc2)cc1	?	0.3%	10µM*	?	?	14.8%[38.3 µM]
COc1ccccc1NC(=O)Cn1c(=O)n(CCCCCC(=O)NCc2ccccc2)c(=O)c2sccc21	9.9%	-10.8%	.	.	.	16.2%
COc1ccc(-c2nc3scc(CCNS(=O)(=O)c4cccc(C(C)=O)c4)n3n2)cc1	3.6%	-0.5%	.	.	.	2.6%
Cc1ccc(S(=O)(=O)/N=C(\N)Nc2nc(C)c3ccccc3n2)cc1	-0.1%	-13.3%	23.4%	89.1µM*	-14.7%	-0.5%
O=S(=O)(Nc1cccnc1Cl)c1ccc(F)cc1	.	.	-16.1%	5.2%	6.4%	-0.1%
C(=C\c1ccnc2ccccc12)/c1ccc(N2CCOCC2)cc1	.	1.1%	.	.	.	?
O=S(=O)(CCSc1nc2ccccc2o1)c1nc2ccccc2s1	0.0%	0.0%	?	9.0%	?	8.8%[38.3 µM]
COc1ccc(OC)c(/C=C2\S/C(=N/NC(=O)c3ccc4ccccc4c3)NC2=O)c1	?	-0.9%	1.41µM*	-26.4%	?	28.2%
CN(C)c1ccc(-c2nc3n(n2)C(c2cccnc2)C2=C(CC(C)(C)CC2=O)N3)cc1 (stereo unspecified)	-1.1%	14.1µM*	41.9%	3.2%	1.7%	2.4%
O=C(NC1CCCC1)C(c1ccncc1)N(Cc1ccccc1)C(=O)c1ccc(-c2ccccc2)[nH]1 (stereo unspecified)	?	-15.0%	-42.1%[10 µM]	17.8µM*	?	-1.7%
COc1cc2c(cc1OC)C(CC#N)=NC(C)(C)C2	-1.0%	-2.9%	3.5%	79.4µM*	-4.8%	-1.4%
O=C(CSc1nc2c([nH]c3ccccc32)c(=O)n1-c1cccc(Cl)c1)NCc1ccccc1	0.0%	?	.	.	.	-4.1%
COc1ccc(CCNC(=O)C(=O)NCC(c2ccc3c(c2)OCO3)N2CCOCC2)cc1OC (stereo unspecified)	0.0%	-0.7%	.	.	.	0.0%
COc1cc(Cl)c(C)cc1NC(=O)c1c(C)oc2nc(C)nc(N3CCCC3)c12	-1.3%	0.6%	.	.	.	-4.4%
CCn1c(SC(=O)NC2CCCCC2)nnc1-c1cccs1	-0.9%	?	7.94µM*	-7.3%	?	2.9%
CS(=O)(=O)N(Cc1ccccc1)c1ccc(C(=O)NCCSCc2ccco2)cc1	0.0%	-0.9%	?	28.2µM*	?	-4.9%
CCC1CN(CCNC(=O)c2cccc(C(=O)OC)c2)Cc2cc(OC)ccc2O1 (stereo unspecified)	.	.	.	.	.	-0.3%
CCn1cc2c(n1)-c1c(oc(C(=O)Nc3cccc(C(F)(F)F)c3)c1C)CC2	1.1%	35.5µM*	.	.	.	6.0%
Cc1cc(C)cc(NC(=S)N(CCN(C)C)C(C)c2cccnc2)c1 (stereo unspecified)	0.1%	.	11.2µM*	19.4%	0.4%[10 µM]	-0.6%
Cc1ccc2c(c1)C(c1ccc(F)cc1)N(C(=O)C(C)C)CC(=O)N2 (stereo unspecified)	-0.6%	-11.8%	.	.	.	-0.5%
CC(=O)c1c(C)[nH]c(C(=O)OCCCCN2C(=O)c3ccccc3C2=O)c1C	-1.0%	-1.2%	?	-4.7%	8.91µM*	-0.9%
Cn1c(=O)c2c(nc(NCc3ccco3)n2Cc2ccc(Cl)cc2Cl)n(C)c1=O	?	-0.3%	?	-22.0%	6.31µM*	3.3%
SMILES	Epigenetic reg	ClpP mod	RORg inh	Sfp inh	Gal4-VP16 FLuc	PINK1 expr mod
CC1CCN(C(=O)c2ccc(N3C(=O)C4CCC(C)CC4C3=O)cc2)CC1 (stereo unspecified)	-1.4%	.	-19.5%	-5.8%	-5.8%	-0.1%
CC(OC(=O)c1ccccc1NCCO)C(=O)NCC(=O)Nc1ccc(F)c(F)c1F (stereo unspecified)	.	15.8µM*	-11.8%	11.5%	17.5%	-1.7%
Cc1cccc(C)c1NS(=O)(=O)c1ccc(NS(=O)(=O)c2ccc3c(c2)OCCO3)cc1	-0.7%	0.1%	.	.	.	2.6%
N#Cc1ccsc1NC(=O)c1ccccn1	0.0%	2.6%	2.82µM*	?	5.01µM*	1.6%
COc1cc(OC)cc(-c2nnc(SCC(=O)N3CCC(C)CC3)o2)c1	0.0%	-2.1%	.	.	.	-0.9%
CCCC[C@@H]1C[C@H]1C(NC(=O)c1ccc(C(F)(F)F)cc1)c1ccc(C(=O)OC)cc1 (stereo partly specified)	0.1%	.	0.8%	4.1%	-4.9%	.
CCOC(C)(C)C	.	.	-21.9%	.	-2.1%	.
COc1ccc(/C=N/Nc2ncnc3sc(C)c(C)c23)cc1	-1.9%	-2.4%	?	-18.1%	4.47µM*	16.3%
O=C(c1ccccc1)N1CCC(c2nc(-c3ccc(S(=O)(=O)NCC4CCCO4)cc3)no2)CC1 (stereo unspecified)	1.5%	-0.9%	-43.4%	6.4%	8.91µM*	.
Cc1ccc(NC(=O)CSc2ccc(-c3ccco3)nn2)cc1	-1.2%	.	21.8%	20µM*	13.5%	2.8%
C=CCn1c(SCc2nc3sc(C(=O)O)c(C)c3c(=O)[nH]2)nnc1-c1ccc(C(C)(C)C)cc1	1.1%	.	39.5%	28.2µM*	-9.9%	0.1%
CCNc1nc(NC(N)=S)nc(NC(C)(C)C)n1	0.1%	.	?	31.6µM*	-11.2%	-0.8%
CCN1/C(=C\C=C2\C(=O)N(C)C(=S)N2C)Sc2ccccc21	2.6%	.	?	39.8µM*	?	2.0%
N#Cc1ccccc1NC(=S)NC(=O)C1CCC1	.	-2.2%	?	-8.7%	-5.7%	1.5%
CC(CNC(=S)Nc1cc(F)cc(F)c1)CSc1ccc(Cl)cc1 (stereo unspecified)	-1.6%	.	8.91µM*	?	?	?
CCNC(=S)NNC(=O)c1cc(C)on1	-1.4%	0.2%	17.8µM*	56.2µM*	-9.7%	-2.4%[38.3 µM]
COc1ccc(S(=O)(=O)N2CCOCC2)cc1NC(=O)COC(=O)C1CCC1	.	35.5µM*	.	.	.	0.7%
CO[C@@H]1C=CO[C@]2(C)Oc3c(C)c(O)c4c(O)c(c(C=NN5CCN(C)CC5)c(O)c4c3C2=O)NC(=O)C(C)=CC=C[C@H](C)[C@H](O)[C@H](C)[C@H](O)[C@H](C)[C@H](OC(C)=O)[C@H]1C	0.0%[16.9 µM]	.	-12.6%[16.9 µM]	11.5%	-3.3%[17 µM]	.
NCCC[C@@H](CC(=O)N[C@@H]1CCCC[C@H]1C(=O)N[C@H](CC(=O)N[C@@H](CCC(=O)O)CC(=O)O)Cc1ccccc1)NC(=O)C[C@H](Cc1c[nH]c2ccccc12)NC(=O)[C@@H]1CCCC[C@H]1N	-0.3%	.	-0.1%	0.0%	-3.0%	.
CCC1CCC(C(=O)NNC(=O)c2cc(-c3ccco3)[nH]n2)CC1 (stereo unspecified)	-0.2%	.	-27.3%	44.7µM*	-17.1%	11.4%
CN1CCN(c2ccc(NC(=O)N3CCc4ccccc43)cc2)CC1	.	-5.6%	10µM*	9.6%	8.91µM*	-0.8%
